Screens deposited in PubChem by National Center for Advancing Translational Sciences (NCATS).
Sm TGR block: blocks Schistosoma mansoni thioredoxin glutathione reductase | 3% of 360,000 active | AID 485364 | Potency, µM (titrated, usually from 114 µM), for inactives: top-dose activity change, negative = inhibition, usual class: inhibitors | purified TGR, DTNB reduction, TNB absorbance 405 nm | Q962Y6; also: % is scaled to controls: 0 for no effect and ±100 for the full control effect; nearly all actives have a fitted effect of over 60% in size
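First, TGR (20 nM dispensed) and NADPH were mixed with compound. Second, a 15 min room-temperature incubation followed. Third, further NADPH and then DTNB were added to start the reaction. Finally, TNB absorbance was monitored kinetically.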
SARS PLP yeast: inhibitors of SARS-CoV papain-like protease in yeast; 0.19% of 330,000 active; S. cerevisiae expressing SARS-CoV PLpro, growth rescue; AID 485353; Potency, µM (titrated, usually from 32.9 µM), for inactives: at the highest dose activity, positive = growth rescue, hits mostly activators; calls by dose curve; also: 0% is about no effect; nearly all actives have a fitted effect of over 55% in size
Pf growth 96h: P. falciparum growth inhibition at 96 hours. P. falciparum luciferase reporter growth, 96 h. Potency, µM (highest dose often 28.7 µM), for inactives: at the top dose activity change, negative = inhibition, hits mostly inhibitors. 6.9% of 320,000 active. AID 504834; also: % is scaled to controls: 0 for no effect and ±100 for the full control effect
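P. falciparum expressing integrated firefly luciferase, in erythrocytes at 2% hematocrit, 0.05% parasitemia, incubated with compounds 96 h at 37 C, 5% CO2. Growth inhibition read as loss of luminescence; two-generation exposure targets delayed-death apicoplast inhibitors.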
Pf growth 48h: P. falciparum growth inhibition at 48 hours (one generation); P. falciparum luciferase growth in erythrocytes, 48 h; Potency, µM (titrated, usually from 28.7 µM), for the others: top-dose activity change, negative = inhibition, usual class: inhibitors; 5.9% of 310,000 active; also: % is scaled to controls: 0 for no effect and ±100 for the full control effect
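Parasite viability was followed by luminescence of a genomically integrated firefly luciferase. Cultures held 0.1% parasitemia at 2% hematocrit (final), incubated under 5% CO2 at 37 C.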
An asterisk follows results filed as active; ? = inconclusive; / = no result shown; ! = repeats disagree; [ ] = dose if it differs, or a comment. Compounds with a hit are over-represented: about 12% of the library has one in this group of screens. Unless noted, calls follow the shape of the dose curve; as a rule, active = well fitted curve in the direction sought with a large enough effect; inconclusive = small, poorly fitted or top-dose-only effect, or another doubt; inactive = no such curve, though single readings can be large; an effect the other way counts as inactive or inconclusive. Potency is read from the fitted curve at half-maximal effect.

SMILES	Sm TGR block	SARS PLP yeast	Pf growth 96h	Pf growth 48h
O=C(NCC1CCN(Cc2ccc(Cl)cc2)CC1)C1CCCN(c2ncnc3c2nc2n3CCCCC2)C1 (centres undefined)	-11%	0%	3%	12µM*
CC1(C)Cc2cccc(OCC(=O)N3CCN(c4ccccc4Cl)CC3)c2O1	-2%	-10%	?	?
COCCn1c(SCc2cccc([N+](=O)[O-])c2)nc2ccccc2c1=O	3%	-3%	?	9.3µM*
O=C(CSc1ccccc1)OCC(=O)N1CCN(C(=O)c2ccco2)CC1	-25%	-4%	21%	?
Cn1c(C(=O)N2CCN(c3ncccn3)CC2)cc2c(=O)n(C)c3ccccc3c21	?	8%	10µM*	/
CC(C)(C)OC(=O)NC(CO)c1cn([C@@H](Cc2cc3ccccc3[nH]2)C(=O)N2CCN(C(=O)OC(C)(C)C)CC2)nn1 (some centres undefined)	14%	1%	?	?
O=C(COC(=O)c1nc(Cl)c(Cl)c(Cl)c1Cl)c1ccc[nH]1	20µM*	-13%	51%	21%
O=C(CSc1ccc(-c2ccco2)nn1)N1CCCCCC1	25µM*	1%	44%	33%
COc1cccc(NC(=O)CSc2nnc3scc(-c4ccc(Cl)cc4)n23)c1	-1%	/	/	/
CCn1cc(CN2CCC(n3nccc3NC(=O)Cc3ccccc3)CC2)cn1	-18%	-4%	10µM*	-8%
O=C(OCC(=O)N1CCCC1)c1ccccc1OCc1ccccc1	-1%	-1%	13%	14%
Cc1cccc(NC(=S)N/N=C2\CC(C)(C)Oc3ccc(O)cc32)c1	-16%	?	?	?
N#Cc1ccc(CSc2nnc(-c3c[nH]c4ccccc34)n2-c2ccccc2)cc1	/	-1%	?	?
Cc1ccc2sc(-c3ccc(NC(=O)CCN4C(=O)c5ccccc5C4=O)cc3)nc2c1	0%	-2%	9.3µM*	137%
COc1ccccc1N1CCN(S(=O)(=O)c2c(C)sc3ncn(CC(=O)Nc4ccc(C)cc4Br)c(=O)c23)CC1	1%	/	/	/
COc1cccc(NC(=O)Cn2c(=O)c3cccn3c3ccc(F)cc32)c1	-4%	/	/	/
O=C(NCc1cccnc1)c1cccc(OC2CCN(Cc3ccc(CO)o3)CC2)c1	-27%	-3%	14%	3%
Cc1sc2nc(C(C)C)nc(SCC(=O)N3CCN(C(=O)c4ccco4)CC3)c2c1C	-28%	15%	11%	13µM*
CC(Sc1nc2c(c(=O)[nH]1)CCCC2)C(=O)Nc1cc(C(F)(F)F)ccc1Cl (centres undefined)	-2%	/	/	/
CCN(CC)CCNc1cc(C)c(C#N)c2nc3ccccc3n12	14%	-5%	29%	?
Cc1nn2c(N3CCN(C)CC3)cc(C(C)(C)C)nc2c1-c1ccccc1	13%	0%	3.3µM*	?
Cc1oc(-c2ccc(Cl)cc2)nc1CS(=O)CC(=O)NCCCN1CCCC(C)C1 (centres undefined)	-25%	/	-22%	2%
Cc1cccc(NCc2ccc(O)c3ncccc23)c1C	0.11µM*	4%	23%	-18%
COc1ccc(CNc2ncnc3c2[nH]c2cc(OC)c(OC)cc23)cc1	-9%	-8%	1.7µM*	2.1µM*
O=C(NCCCN1CCN(c2cccc(Cl)c2)CC1)Nc1ccccc1C(F)(F)F	4%	/	/	/
SMILES	Sm TGR block	SARS PLP yeast	Pf growth 96h	Pf growth 48h
COc1cc2ncnc(NCc3ccccc3F)c2cc1OC	-9%	-1%	?	/
Cc1oc(-c2ccccc2F)nc1CS(=O)CC(=O)NCc1ccc(F)cc1 (centres undefined)	?	27%	2.9µM*	30%
COc1ccccc1CNC(=O)CN(C)S(=O)(=O)c1ccc2c(c1)n(C)c(=O)c(=O)n2C	-11%	0%	?	?
CC(=O)Nc1ccc(N=Cc2c(O)n(Cc3ccco3)c(=O)[nH]c2=O)cc1	25µM*	0%	10%	4%
COc1ccccc1NC(=O)CNC(=O)c1ccc(Br)o1	8%	1%	0.029µM*	25%
O=C(CN1c2cccc3cccc(c23)S1(=O)=O)Nc1ccc(S(=O)(=O)N2CCOCC2)cc1	7%	20%	13µM*	?
COc1ccccc1Cn1ccn(Cc2c(F)cccc2Cl)c(=O)c1=O	8%	/	/	/
C/C(=N/N=C1/NC(=O)CC(C(=O)O)S1)c1ccccc1 (centres undefined)	-22%	11%	34%	44%
CC(C(=O)N1CCc2ccccc21)N(C)CC(=O)Nc1ccccc1Cl (centres undefined)	-1%	5%	17µM*	?
Cc1ccc(S(=O)(=O)NCC(=O)OCC(=O)NCCc2ccccc2)cc1	-1%	3%	7%	35%
COc1ccccc1CNCc1ccc(OC)c(OC)c1OC	-16%	-4%	10µM*	-28%
COc1ccc(CNC(=O)CSc2nc(-c3ccc(OC)cc3)cc(C(F)(F)F)n2)cc1	5%	/	/	/
Cc1nc2c(s1)sc1ccccc12	-1%	2%	-3%	49%
COc1ccc2oc(=O)c(-c3nnc(-c4ccc(C)cc4)o3)cc2c1	-19%	/	/	/
Cn1c(=S)c2[nH]c(SCCN3CCCC3)nc2n(C)c1=O	40µM*	-6%	?	12µM*
O=C(COC(=O)C1CC2C=CC1C2)Nc1c(Br)cc([N+](=O)[O-])cc1Br (centres undefined)	/	-51%	/	/
O=C(Cc1ccccc1)NCc1ccc2c(c1)OCO2	10%	17%	10µM*	/
O=C(Nc1cccc(S(=O)(=O)N2CCOCC2)c1)c1cn(-c2ccccc2)nc1-c1ccc(F)cc1	7%	1%	40%	17%
COc1cc(-c2nc(-c3ccc4c(c3)-c3ccccc3S4(=O)=O)c(-c3ccccc3)[nH]2)cc(OC)c1OC	56µM*	2%	2%	1.9µM*
CCOc1ccccc1N(CC(=O)Nc1ccccc1F)S(=O)(=O)c1ccccc1	-19%	-3%	?	10µM*
Cc1ccc([C@@H]2[C@@H]3C(=O)N(c4ccccc4)C(=O)[C@@H]3[C@]3(C)C(=O)N(Cc4ccc(-c5ccccc5)cc4)CC(=O)N23)o1	?	-2%	-1%	-16%
CC1(C)Cc2c(sc3c2c(=N)n(Cc2ccco2)c(=O)n3Cc2ccccc2)CO1	1%	-2%	-21%	9.3µM*
CCOC(=O)C1=CNS(=O)(=O)NC1c1ccccc1 (centres undefined)	/	-6%	/	/
Cc1c(Cl)cccc1NC(CC(=O)c1ccccc1)C(=O)OCC(=O)c1cccs1 (centres undefined)	8.9µM*	-29%	-70%	2%
O=C(Nc1ccc2nc(N3CCOCC3)sc2c1)c1ccc(F)cc1	1%	1%	?	-28%
